Only some compounds are listed: those with a hit (about 19% of all), similar ones and a draw of the others.
ASM inhibitor: Inhibitors of Secretory Acid Sphingomyelinase (S-ASM): qHTS. Sphingomyelin phosphodiesterase (Homo sapiens), P17405. placental ASM, HMU-PC fluorogenic substrate, 60 min. AID 504937, 2011. 340,000 tested, 0.006% active. Potency, µM (titrated, usually from 57.5 µM), for the others: at the top dose activity change, negative = inhibition, actives largely listed as inhibitors; note: potency is the fitted concentration of half-maximal effect
Target sequence (P17405 47-631 limits assumed): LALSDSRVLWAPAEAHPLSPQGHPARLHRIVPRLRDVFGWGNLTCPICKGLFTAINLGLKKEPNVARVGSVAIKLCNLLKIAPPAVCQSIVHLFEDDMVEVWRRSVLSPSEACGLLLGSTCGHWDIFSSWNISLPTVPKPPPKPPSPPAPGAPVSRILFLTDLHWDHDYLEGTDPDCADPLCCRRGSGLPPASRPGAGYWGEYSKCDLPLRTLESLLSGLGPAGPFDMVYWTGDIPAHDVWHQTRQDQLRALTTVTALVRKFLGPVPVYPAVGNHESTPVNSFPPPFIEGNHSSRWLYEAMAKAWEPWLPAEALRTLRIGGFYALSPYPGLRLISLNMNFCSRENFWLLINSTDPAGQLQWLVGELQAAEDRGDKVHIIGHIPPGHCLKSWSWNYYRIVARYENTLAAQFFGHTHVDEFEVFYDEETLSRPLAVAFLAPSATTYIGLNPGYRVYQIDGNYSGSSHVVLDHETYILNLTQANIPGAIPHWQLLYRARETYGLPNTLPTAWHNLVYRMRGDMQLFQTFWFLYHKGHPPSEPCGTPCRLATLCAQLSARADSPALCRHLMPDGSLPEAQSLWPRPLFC
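HMU-PC0 cleavage (9 uM final) by human placental ASM, 60 min at 37 °C following 10 min compound exposure at RT; stopped at pH 10, fluorescence Ex 386/Em 447 nm.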
TGFb SMAD3 inh: qHTS for Inhibitors of TGF-b; HepG2 CAGA-GFP TGF-b/SMAD3 reporter, GFP fluorescence, 18 h; TGF-beta stimulated, 500 pg/mL final; Potency, µM (titrated, usually from 46.1 µM), for inactives: at the top dose activity, negative = inhibition, usual class: inhibitors; 410,000 tested, 1.2% active; AID 588855, 2011; note: potency is the fitted concentration of half-maximal effect; % is set by controls: 0 for no effect and ±100 for the full control effect; nearly all actives have a fitted effect of over 65% in size
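First, reporter cells (HEPG2 CAGA-GFP) rested 2 h at 37 degrees C. Next, compounds were pinned in and TGF-beta added to 500 pg/mL final. After 18 h, GFP was imaged per cell and summed per well.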
IL1B secr inh: qHTS for Inhibitors of Inflammasome Signaling: IL-1-beta AlphaLISA Primary Screen. THP-1 LPS/ATP IL-1B secretion, AlphaLISA, 16 h; stronger effect = lower value. activity change, % at 57.5 µM. 360,000 tested, 4.7% active. AID 743279, 2014; in the data active = activity change below about -50%; inconclusive = mostly about -30% to -49%; note: % is set by controls: 0 for no effect and ±100 for the full control effect
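Secreted IL-1B measured by AlphaLISA bead assay after 16 h compound exposure of THP-1 cells; compounds (final up to 57.5 uM) added 1 h before LPS (250 ng/mL) and ATP (1.25 mM) stimulation; lower signal means less secretion.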
TDP1 cell noCPT: qHTS for Inhibitors of human tyrosyl-DNA phosphodiesterase 1 (TDP1): qHTS in cells in absence of CPT; Potency, µM (doses to about 46.2 µM), inactives show at the top dose activity change, negative = growth inhibition, actives largely listed as inhibitors; DT40 Tdp1-/- hTDP1 cells, no CPT, ATP luminescence, 48 h; 420,000 tested, 15% active; note: potency is the fitted concentration of half-maximal effect; % is set by controls: 0 for no effect and ±100 for the full control effect; nearly all actives have a fitted effect of over 55% in size
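No-CPT arm: Tdp1-/-;hTDP1 DT40 cells (400/well) plus compounds, incubated ≥48 hr at 37 °C. Readout CellTiter-Glo luminescence.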
HepG2 viability: qHTS for Inhibitors of TGF-b: Cytotox Counterscreen; HepG2 CAGA-GFP viability, ATP luminescence, 18 h; Potency, µM (titrated, usually from 46.1 µM), inactives show at the top dose activity change, negative = cytotoxicity, actives largely listed as cytotoxic; 410,000 tested, 0.76% active; AID 588856, 2011; note: potency is the fitted concentration of half-maximal effect
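HepG2 CAGA-GFP cells (1000/well, DMEM with 1% FBS) received compound, then TGF-beta at 500 pg/mL final, and were incubated 18 hours at 37 degrees C. Viability was read by CellTiter-Glo luminescence. Media-only wells were set as complete cell-killing and DMSO as no toxicity.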
TDP1 cell CPT: qHTS for Inhibitors of human tyrosyl-DNA phosphodiesterase 1 (TDP1): qHTS in cells in presence of CPT. chicken DT40 Tdp1-/-;hTDP1 cells + 20 nM CPT, ATP luminescence, 48 h. Potency, µM (doses to about 46.2 µM), without a hit: top-dose activity change, negative = growth inhibition, most hits filed as inhibitors. 420,000 tested, 12% active. AID 686979, 2013; note: potency is the fitted concentration of half-maximal effect; % is set by controls: 0 for no effect and ±100 for the full control effect; nearly all actives have a fitted effect of over 55% in size
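Cell growth measured by CellTiter-Glo luminescence after a minimum 48 h, 37 C compound exposure with 20 nM CPT in Tdp1-knockout DT40 cells stably expressing hTDP1, seeded 400/well; qHTS titration format.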
Numbers without * were called inactive; i = inactive; ? = inconclusive; · = no result shown; ! = not active in a repeat. Unless noted, calls come from the whole dose curve; as a rule, active = well fitted curve in the direction sought with a large enough effect; inconclusive = small, poorly fitted or top-dose-only effect, or another doubt; inactive = no such curve, though single readings can be large; an effect the other way counts as inactive or inconclusive.

SMILES	ASM inhibitor	TGFb SMAD3 inh	IL1B secr inh	TDP1 cell noCPT	HepG2 viability	TDP1 cell CPT
CC1(c2ccc3ccccc3c2)NC(=O)N(CC(=O)N2CCN(S(=O)(=O)c3ccccc3F)CC2)C1=O (stereo not drawn)	-1%	-7%	-2	23µM*	-15%	?
CCN(CC)c1ccc2cc(-c3nc(-c4cc(OC)c(OC)c(OC)c4)no3)c(=O)oc2c1	·	10%	·	10µM*	-23%	21µM*
OC(C#Cc1ccccn1)c1cccs1 (stereo not drawn)	-7%	16µM*	-95*	16µM*	10µM*	18µM*
Cc1ccc(-c2cc3ccccc3nc2N)cc1	46%	?	21	26µM*	-38%	16µM*
Cc1cccc(Cn2c(=O)c3c(nc4n3CCCN4Cc3ccccc3)n(C)c2=O)c1	-24%	?	?	11µM*	-24%	?
COc1ccc(N2CC(C(=O)NCCc3ccc(Cl)cc3)CC2=O)c(OC)c1 (stereo not drawn)	5%	16%	11	4%	-1%	-2%
CSc1ccc(CN2CCCN(C)CC2)cc1	-1%	11%	-11	-2%	-17%	-7%
CCOc1ccc(CCNC(=O)Cn2nc(C)n3c(cc4occc43)c2=O)cc1OCC	·	?	·	-28%	-15%	-23%
COc1ccc(NC(=S)Nc2ccc(Oc3ccccc3)cc2)cc1	-5%	-12%	-23	?	-32%	23µM*
O=C(c1cc(-c2ccc(F)cc2)no1)N1CCN(Cc2ccc3c(c2)OCO3)CC1	-2%	14%	-23	16µM*	3%	?
COCCN(Cc1cc2ccc(C)cc2[nH]c1=O)S(=O)(=O)c1ccccc1	7%	?	12	-19%	3%	11%
COc1ccccc1N1CCN(C(=O)C2CCN(S(=O)(=O)N3CCOCC3)CC2)CC1	2%	8%	2	-25%	-3%	-15%
CCN(CCCNC(=O)C1CCC(=O)N1Cc1ccccc1Cl)c1cccc(C)c1 (stereo not drawn)	-1%	-22%	0	23µM*	-6%	16µM*
CCOc1cccc2sc(N(CCN(C)C)C(=O)c3cc4ccccc4cc3OC)nc12	-11%	?	-58*	?	-53%	23µM*
CCOC(=O)c1cccc(NC(=O)c2cc3c(=O)n(Cc4cccnc4)ccc3nc2C)c1	·	-25%	·	?	-4%	?
O=C(c1ccco1)N1CCc2[nH]nc(-c3ccc(Cl)cc3)c2C1	-2%	-8%	-72*	-26%	-39%	-37%
CCOC(=O)c1sc2nc(CSc3ccccc3)nc(N3CCCN(C)CC3)c2c1C	-2%	-8%	?	?	-15%	26µM*
Cc1cccc(/C=C2/Sc3ccc(C(=O)N4CCOCC4)cc3NC2=O)c1	-4%	9%	-13	?	13%	?
O=C(Nc1ccccc1)N1CCN(c2ccccn2)CC1	3%	-9%	-4	-19%	3%	-10%
O=c1c2ccccc2nc(/C=C/c2cccc([N+](=O)[O-])c2)n1CCCO	-5%	0%	0	?	-24%	-28%
O=C(Nc1ccc(NC(=O)c2cccnc2)cc1)c1ccccc1	3%	8%	2	-8%	-13%	2%
COc1ccc(C)cc1S(=O)(=O)N(CC(=O)NC1CCCC1)c1ccc(F)cc1	-1%	18%	?	-24%	-16%	-3%
COCc1ccc(C(=O)N2CCCC(N3CCN(c4ccccc4C)CC3)C2)s1 (stereo not drawn)	0%	-4%	-15	?	-15%	15µM*
Cc1noc2ncnc(N3CCCC(C(=O)NC(C)C)C3)c12 (stereo not drawn)	·	0%	·	?	-5%	-27%
Cc1ccc(-n2c(C)cc(/C=N/NC(=O)CC3(C)OCCO3)c2C)cc1	-1%	3%	0	?	3%	?
SMILES	ASM inhibitor	TGFb SMAD3 inh	IL1B secr inh	TDP1 cell noCPT	HepG2 viability	TDP1 cell CPT
O=S(=O)(NC(=NCc1ccccc1)c1ccccc1)c1ccc(Br)cc1	0%	-8%	-6	-24%	-11%	-1%
CCN(c1cccc(C)c1)S(=O)(=O)c1ccc2c3c(cccc13)C(=O)N2	0%	-16%	0	11µM*	-26%	?
CCOC(=O)C1CCCN(S(=O)(=O)NC[C@H]2O[C@@H](n3cnc4c(N)ncnc43)[C@H](O)[C@@H]2O)C1 (stereo partly drawn)	-2%	-15%	2	-4%	1%	?
Cc1ccc(OCCNc2ccc(S(=O)(=O)N3CCCC3)cn2)cc1	-2%	1%	-15	?	0%	-8%
CC[n+]1c(/C=C/c2c[nH]c3ccccc23)ccc2cc(C)ccc21	?	71%	-100*	1.2µM*	-34%	1.2µM*
CN(C(=O)c1cccc(NC(=O)Cc2cccc(NC(=O)C3CCN(C(=O)c4ccccc4)CC3)c2)c1)C1CCCC1	-12%	-20%	-3	?	-7%	?
COc1ccccc1NS(=O)(=O)c1ccc(C(=O)NCc2ccco2)cc1	2%	-23%	25	?	-9%	10µM*
COc1ccc(NC(=O)C(Cc2ccccc2)n2cccc2)c(OC)c1 (stereo not drawn)	-4%	-14%	-6	18µM*!	-11%	23µM*!
COc1cc2oc3ccccc3c2cc1N(CC(=O)N1CCCCC1)S(=O)(=O)c1ccc(C)cc1	-6%	-14%	8	23µM*	-5%	?
Cc1cc(-c2nc3ncccc3o2)ccc1NC(=O)c1ccc([N+](=O)[O-])o1	-1%	9%	-1	2%	6%	-4%
CC(OC(=O)c1ccc(F)c(S(=O)(=O)N2CCOCC2)c1)C(=O)NCC1CCCCC1 (stereo not drawn)	-2%	-2%	-8	?	1%	-3%
O=C(/C=C/c1ccco1)NC(=S)Nc1ccc(Cl)cn1	-1%	-5%	42	-2%	0%	-25%
COc1cc(-c2nc(Cn3nnc(C(=O)Nc4ccccc4C)c3C)c(C)o2)cc(OC)c1OC	·	?	·	?	2%	-27%
CC(Sc1nnc(-c2ccco2)n1N)C(=O)NCc1ccc2c(c1)OCO2 (stereo not drawn)	3%	-3%	-2	4%	5%	-10%

Screening data: PubChem BioAssay, National Center for Advancing Translational Sciences (NCATS)
